Drawing on PubChem BioAssay (Tox21), this text covers Potency for 25 molecules.

The structures appear in SMILES notation. Where “and” joins values, the source holds several entries; their conditions need not be identical. Equal values may be shown once. Inconclusive results are not listed. Some structures have more than one record in an assay (separate samples or runs), and their calls can disagree. Calls of active or inactive are those of the source. The call rests on the fitted dose curve; in most records, active means well fitted curve in the direction sought with a large enough effect in the repeat runs; inconclusive means weak or mixed curves; inactive means no such curve, though single readings can be large; an effect the other way counts as inactive or inconclusive.

Assay [1] can be described thus: qHTS assay to identify small molecule antagonists of the glucocorticoid receptor (GR) signaling pathway - cell viability counter screen (AID 720693). Further: nearly all actives have a fitted effect of over 55% in size. In general terms: In qHTS, concentration-response curves come from the screen itself.
A short description of assay [2]: qHTS assay for identifying genotoxic compounds that show differential cytotoxicity against isogenic chicken DT40 cell lines with known DNA damage response pathways - wild type cell line (AID 743012). Further: nearly all actives have a fitted effect of over 60% in size. A digest of the protocol: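 Quantitative HTS on parental DT40 cells: 40 h compound treatment at 37 C/5% CO2, with viability then determined by CellTiter-Glo luminescence. Values serve as the DNA repair-proficient reference for differential cytotoxicity.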

Assay [3] can be described thus: qHTS assay for identifying genotoxic compounds that show differential cytotoxicity against isogenic chicken DT40 cell lines with known DNA damage response pathways - Rev3 mutant cell line (AID 743014). Further: nearly all actives have a fitted effect of over 55% in size.
Assay [4] is described as follows: qHTS assay for identifying genotoxic compounds that show differential cytotoxicity against isogenic chicken DT40 cell lines with known DNA damage response pathways - Rad54/Ku70 mutant cell line (AID 743015). Further: nearly all actives have a fitted effect of over 60% in size.
A short description of assay [5]: qHTS assay to identify small molecule antagonists of the androgen receptor (AR) signaling pathway - cell viability counter screen (AID 743033; further: nearly all actives have a fitted effect of over 45% in size).
Assay [6] in a line: qHTS assay to identify small molecule antagonists of the androgen receptor (AR) signaling pathway using the MDA cell line - cell viability counter screen (AID 743041; further: nearly all actives have a fitted effect of over 45% in size). The essentials:
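Cells were plated at 3,000 per well and left 5 h. Compounds in DMSO were then pinned in, followed by R1881. After 16 h at 37C, CellTiter-Fluor fluorescence gave viability.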
Potency means the concentration at half of the fitted maximal effect.

Consider `ClC(Cl)(Cl)c1ccccc1`, for which the Potency result in assay [1], in assay [2], in assay [3], in assay [4], in assay [5] and in assay [6] was “inactive” in each case.
With `O=C(O)CF`, the Potency entry in assay [1], in assay [2], in assay [3], in assay [4], in assay [5] and in assay [6] was “inactive” each time.
`CCCCOCC1CO1` (stereo not given): the Potency entry in assay [1], in assay [2], in assay [3], in assay [4], in assay [5] and in assay [6] was “inactive” throughout.
On to `CC(C)CON=O`, for which the Potency result in assay [1], in assay [2], in assay [3], in assay [4], in assay [5] and in assay [6] was “inactive” in each case.
Regarding `O=P(OCCCl)(OCCCl)OCCCl`, the Potency entry in assay [1], in assay [2], in assay [3], in assay [4], in assay [5] and in assay [6] was “inactive” throughout.
Consider `CC(O)CN(CC(C)O)CC(C)O` (stereo not given), for which the Potency entry in assay [1], in assay [2], in assay [3], in assay [4], in assay [5] and in assay [6] was “inactive” in each case.
Regarding `Oc1ccc(Cl)cc1Cl`, the Potency result in assay [1], in assay [2], in assay [3], in assay [4], in assay [5] and in assay [6] was “inactive” each time.
On to `CC(C)(O)C#N`, for which the Potency entry in assay [1], in assay [2], in assay [3], in assay [4], in assay [5] and in assay [6] was “inactive” in each case.
Consider `Clc1ccc(C(Cl)(Cl)Cl)cc1`, for which the Potency result in assay [1], in assay [2], in assay [3], in assay [4], in assay [5] and in assay [6] was “inactive” throughout.
For the molecule `c1ccc(C2CO2)cc1` (stereo not given), the Potency entry in assay [1], in assay [2], in assay [3], in assay [4], in assay [5] and in assay [6] was “inactive” each time.
Regarding `O=NN(c1ccccc1)c1ccccc1`, the Potency entry in assay [1], in assay [2], in assay [3], in assay [4], in assay [5] and in assay [6] was “inactive” throughout.
As for `CN(C)c1nc(=O)n(C2CCCCC2)c(=O)n1C`, the Potency entry in assay [1], in assay [2], in assay [3], in assay [4], in assay [5] and in assay [6] was “inactive” in each case.
For the molecule `CCOS(=O)(=O)OCC`, the Potency result in assay [1], in assay [2], in assay [4], in assay [5] and in assay [6] was “inactive” each time. In addition, the Potency entry in assay [3] is “inactive and 54.5 µM (active)”.
As for `CC[n+]1c(-c2ccccc2)c2cc(N)ccc2c2ccc(N)cc21`, the Potency in assay [1] was 16.9 µM (active) and 19 µM (active) and 13.7 µM (active); in assay [2], 211 nM (active) and 531 nM (active) and 171 nM (active); in assay [3], 376 nM (active) and 841 nM (active) and 96.4 nM (active); in assay [4], 298 nM (active) and 750 nM (active) and 85.9 nM (active); in assay [5] it was 12 µM (active) and 4.88 µM (active); in assay [6], 13.3 µM (active) and 26.6 µM (active) and 30.5 µM (active).
As to `C[N+](C)(C)CC(=O)O`, the Potency entry in assay [1], in assay [2], in assay [3], in assay [4], in assay [5] and in assay [6] was “inactive” each time.
With `Nc1ncn[nH]1`, the Potency result in assay [1], in assay [2], in assay [3], in assay [4], in assay [5] and in assay [6] was “inactive” in each case.
As to `N#Cc1cccnc1`, the Potency entry in assay [1], in assay [2], in assay [3], in assay [4], in assay [5] and in assay [6] was “inactive” each time.
Take `N#Cc1c(Cl)c(Cl)c(Cl)c(C#N)c1Cl`: the Potency in assay [1] was 21.5 µM (active) and 21.9 µM (active); in assay [2] it was 268 nM (active) and 122 nM (active); in assay [3], 213 nM (active) and 172 nM (active); in assay [4] it was 268 nM (active) and 154 nM (active); in assay [5], 2.41 µM (active) and 1.55 µM (active); in assay [6], 4.76 µM (active) and 6.11 µM (active).
Take `ClCc1ccccn1`: the Potency result in assay [1], in assay [2], in assay [3], in assay [4], in assay [5] and in assay [6] was “inactive” each time.
As for `N#CC(c1ccccc1)c1ccccc1`, the Potency entry in assay [1], in assay [2], in assay [3], in assay [4], in assay [5] and in assay [6] was “inactive” in each case.
For `CC(C)Nc1nc(Cl)nc(NC(C)C)n1`, the Potency entry in assay [1], in assay [2], in assay [3], in assay [4], in assay [5] and in assay [6] was “inactive” in each case.
With `CCCCOCCOC(C)=O`, the Potency entry in assay [1], in assay [2], in assay [3], in assay [4], in assay [5] and in assay [6] was “inactive” in each case.
Take `CC1(C)C(C(=O)OC(C#N)c2cccc(Oc3ccccc3)c2)C1(C)C` (stereo not given): the Potency entry in assay [1], in assay [3], in assay [5] and in assay [6] was “inactive” in each case. Besides, the Potency entry is “inactive and 48.5 µM (active)” in assay [2]; “inactive and 54.4 µM (active)” in assay [4].
As for `CN(C)P(=O)(N(C)C)N(C)C`, the Potency result in assay [1], in assay [2], in assay [3], in assay [4], in assay [5] and in assay [6] was “inactive” each time.
Turning to `Cc1ccc(N=CN(C)C=Nc2ccc(C)cc2C)c(C)c1`, the Potency entry in assay [1], in assay [5] and in assay [6] was “inactive” in each case. Besides, the Potency entry in assay [2] was “inactive and 30.6 µM (active)”; in assay [3], “inactive and 38.5 µM (active)”; in assay [4], “inactive and 30.6 µM (active)”.
